The structures appear in SMILES notation. The campaign covered roughly 360,000 compounds. About 2,300 (0.64%) were called active. This is one part of a sample in which actives are shown more often than they occur.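 The calls were made as follows: active = compounds giving at least 50% protection of heart cells from peroxide-induced death in the single-dose screen, raw or plate-pattern-corrected value; inactive = the rest.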

The nature of the experiment: cardioprotection against H2O2-induced cell death, primary screen, uHTS, H9c2 cells, ATPLite luminescence (AID 588492).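 Also: 0% = DMSO wells with peroxide and 100% = DMSO wells without peroxide.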 Particulars: H9c2 cardiomyocytes, H2O2 injury protection, 2 h, at 20 µM, hits give high values. A general note: Cellular ATP, detected with luciferase, serves as a proxy for viable cell number.
For the compound `COc1ccc(NC(=O)CN(C)C(=O)CC2CCCCC2)cc1`, the protection from H2O2 cell death was 0.1% (inactive).
In the case of `O=S(=O)(Nc1ccccn1)c1cccc(S(=O)(=O)c2ccc(Cl)cc2)c1`, the protection from H2O2 cell death is -4.1% (inactive).
Next, `COc1ccc(NC(=O)c2cc3nc(-c4ccccc4)cc(C)n3n2)cc1OC`: 36.7% (inactive); `COc1cc(NS(=O)(=O)c2ccc3ccccc3c2)c2ncccc2c1`: 61.8% (active); `CCOC(=O)Cn1c(O)c(N=NC(=O)CNC(=O)Cc2ccccc2)c2ccccc21`: 6.8% (inactive).
Next, `CCOc1ccc(-c2ccc(SCC(=O)N3CCOCC3)nn2)cc1`: -13.9% (inactive).
Next, `CC(C)C1N=C2c3ccccc3N=C(SCC(=O)c3ccc(O)c(O)c3)N2C1=O` (configuration not stated): 96.8% (active); `COc1ccc(-c2[nH]ncc2CN(C)Cc2cccnc2)c(F)c1`: -2.7% (inactive); `Cc1occc1C(=O)N/N=C/c1ccc(-c2cccc([N+](=O)[O-])c2)o1`: 16.2% (inactive).
For `Cn1c2c(c(=O)n(C)c1=O)C(c1ccc(O)cc1)Nc1ccccc1O2` (configuration not stated), the protection from H2O2 cell death was 2.1% (inactive).
Turning to `CC(C)(C)OC(=O)C[C@H]1C/C=C\C[C@@H](CC(=O)N[C@H](CO)Cc2ccccc2)C(=O)NC[C@@H](c2ccccc2)OC1=O`, the protection from H2O2 cell death is 10.5% (inactive).
Next, `Cc1ccc(S(=O)(=O)/N=C2\C=C(NS(=O)(=O)c3ccc(C)cc3)C(=O)c3ccccc32)cc1`: -17.9% (inactive).
The figure for `COc1ccc(S(=O)(=O)/N=C2\C=C(NS(=O)(=O)c3ccccc3)C(=O)c3ccccc32)cc1` is -11.4% (inactive); for `CC1=C/C(=N\S(=O)(=O)c2ccccc2)C(C(C)C)=CC1=O` it is 63.7% (active).
With `O=C(CN1C(=O)NC2(CCCCCCC2)C1=O)NCc1ccc(F)cc1`, the protection from H2O2 cell death is -8.5% (inactive).
Next, `CCN(CC)c1ccc(C(=O)NNC(=O)CCc2nc3ccccc3c(=O)[nH]2)cc1`: 56.2% (active); `COc1ccc(C(=O)NNC(=O)c2cc(C)[nH]n2)cc1`: 7.7% (inactive); `Cc1ccc(S(=O)(=O)N2CCCCC2)cc1NC(=O)c1cccnc1`: 12% (inactive).
For the compound `O=C(COC(=O)Cn1[nH]c(=O)c2ccccc2c1=O)Nc1ncc(Cl)cc1Cl`, the protection from H2O2 cell death is 79.9% (active).
Next, `COCc1c(C(=O)N/N=C\c2cccnc2)nnn1-c1nonc1N`: -0.9% (inactive).
Next, `COc1ccc(S(=O)(=O)NC(=O)C2(C)CCN2C(=O)COc2ccc(Cl)cc2)cc1` (configuration not stated): 5.6% (inactive).
As to `O=C(COc1ccccc1)Nc1nonc1NC(=O)COc1ccccc1`, the protection from H2O2 cell death was -3.9% (inactive).
Next, `CCCCNc1ccc(C(=O)Nc2cccc(C)n2)cc1[N+](=O)[O-]`: -6% (inactive).
For the compound `O=C(CN(c1ccc2c(c1)OCCO2)S(=O)(=O)c1ccccc1)Nc1ccc2c(c1)OCO2`, the protection from H2O2 cell death is 79.8% (active).
For `CN1CCN(c2ccc(CNS(=O)(=O)c3cccc(F)c3)cc2)CC1`, the protection from H2O2 cell death is 7.1% (inactive).
The figure for `Cc1ccc(C(=O)OCC(=O)NC2CCCCCCC2)cc1C` is -0.9% (inactive); for `O=[N+]([O-])c1ccc2c(c1)C(N1CCOCC1)/C(=C/C1(O)CCCCC1)O2` (configuration not stated) it is 1.3% (inactive).
As to `O=C(N/N=C/c1sc(N2CCCCC2)nc1-c1cccs1)c1cccnc1`, the protection from H2O2 cell death was 56.3% (active).
On to `CCCn1c(N)c(C(=O)CSc2nnc(-c3cccnc3)n2-c2ccc(C)cc2C)c(=O)[nH]c1=O`, for which the protection from H2O2 cell death is 22.9% (inactive).
For the compound `O=C(NCC(=O)N(CC1CCCO1)C(C(=O)NC1CCCCC1)c1ccccc1)c1ccco1` (configuration not stated), the protection from H2O2 cell death is 2.8% (inactive).
The figure for `Cc1c(CCC(=O)O)c(=O)oc2c(C)c(OCc3ccccc3Cl)ccc12` is 1.3% (inactive); for `CCN(CC(=O)Nc1ccc2c(c1)OCO2)S(=O)(=O)c1ccccc1` it is -7.6% (inactive).
The figure for `Cc1ccc(C(=O)N/C(=C/c2ccc(-c3cccc([N+](=O)[O-])c3)o2)C(=O)NCCCN(C)C)cc1` is -22.6% (inactive); for `[2H]C(CCOS(N)(=O)=O)c1ccccc1` (configuration not stated) it is 3% (inactive); for `N#C/C(=C\c1ccc(-c2cccc([N+](=O)[O-])c2)o1)C(=O)NCCN1CCOCC1` it is 55% (active).
Next, `COC(=O)c1ccc(S(=O)(=O)NCc2ccccc2)n1C`: -1.9% (inactive); `Cc1ccc2cc(/C=N/NC(=O)[C@@H]3CCCN3)c(Cl)nc2c1`: 14% (inactive); `COc1cc(OC)c(C(=O)OC(C)C(=O)Nc2cc(C(F)(F)F)ccc2Cl)cc1OC` (configuration not stated): -5% (inactive).
Take `Cc1cc(C)nc(Nc2n[nH]c(-c3ccccc3N)n2)n1`: the protection from H2O2 cell death was -9.5% (inactive).
As for `CCN(CC)CCCN1C(=O)C(=O)/C(=C(/O)c2c(C)nc3ccccn23)C1c1ccc(C)o1` (configuration not stated), the protection from H2O2 cell death was 4.2% (inactive).
Next, `CN(C)S(=O)(=O)c1ccc(NC(=O)COC(=O)Cn2[nH]c(=O)c3ccccc3c2=O)cc1`: 72.5% (active); `CSc1nc(-c2ccccc2)nc(C(Cl)Cl)n1`: -2.9% (inactive).
Next, `COc1ccc(CNC(=O)C(c2ccc(O)cc2)N(Cc2ccco2)C(=O)c2snc(C(N)=O)c2N)cc1` (configuration not stated): 49% (inactive).
Next, `CO/N=C(/CS(=O)(=O)c1ccc(Br)cc1)c1ccc(OC)cc1`: -11.9% (inactive).
In the case of `Cn1c(C(=O)NCCN2CCc3ccccc3C2)cc2c(=O)[nH]c3ccccc3c21`, the protection from H2O2 cell death is 19.2% (inactive).
For the compound `O=C(NCCN1C(=O)S/C(=C\c2cccnc2)C1=O)c1ccc(S(=O)(=O)N2CCCC2)cc1`, the protection from H2O2 cell death was 0.9% (inactive).
Take `O=C1N[C@H](Cc2c[nH]c3ccccc23)COC(=O)[C@H](Cc2ccc(F)cc2)C/C=C\C[C@H]1CC(=O)N(CCO)Cc1ccccc1`: the protection from H2O2 cell death is 51.5% (active).
Consider `N#C/C(=C\c1ccc(O)c(O)c1)C(=O)NCc1ccccc1`, for which the protection from H2O2 cell death was 55.9% (active).
Next, `Cc1ccc2nc3c(cc(C(=O)NCCc4ccccc4)c(=N)n3CC3CCCO3)c(=O)n2c1` (configuration not stated): 5.6% (inactive); `COc1cccc(CNC(=O)C2CC(=O)N(C3CCCCCCC3)C2)c1` (configuration not stated): -0.1% (inactive).
In the case of `CCN(CC)CCn1c(/N=C/c2cc(Br)ccc2O)nc2ccccc21`, the protection from H2O2 cell death was 32.2% (inactive).
The figure for `O=C(CN1C(=O)C2C3C=CC(C3)C2C1=O)Nc1nc(-c2ccccn2)cs1` (configuration not stated) is 51.3% (active).
The figure for `CCc1ccc2c(c1)cc(CN(C(=S)Nc1ccccc1Cl)C1CC1)c1nnnn12` is -3.2% (inactive); for `COC(=O)NNC(=O)C1CCC(C)CC1` (configuration not stated) it is -10% (inactive).
The figure for `COc1ccc(-n2cc(-c3ccccc3)c3c(=S)nc[nH]c32)cc1` is 72.3% (active).
As for `CCn1c(SC(C)C(=O)Nc2ccc(N3CCOCC3)cc2)nnc1-c1ccco1` (configuration not stated), the protection from H2O2 cell death was -3.9% (inactive).
With `O=C1OCCC1=COCCCCOC=C1CCOC1=O`, the protection from H2O2 cell death is 3% (inactive).
Next, `COc1ccc(CSc2nnnn2-c2ccc(O)cc2)cc1F`: -8.7% (inactive).
Next, `CC(=O)c1cccc(-c2cnc3c(NC=O)cc(-c4cccc(C(=O)N(C)C)c4)cn23)c1`: 73.1% (active).
The figure for `Cc1cccc(Nc2nnc(SCC(=O)c3c(N)n(C4CC4)c(=O)[nH]c3=O)s2)c1C` is -2.2% (inactive); for `CC(=O)Nc1ccc(-c2cn3cccnc3n2)cc1` it is -2% (inactive).
Turning to `Cc1cc(C)c(S(=O)(=O)c2ccc(F)cc2C)c(=O)[nH]1`, the protection from H2O2 cell death was 11.1% (inactive).
The figure for `CCOC12CC(C)(C)CC(C)(CC3=C1C(=O)CC(C)(C)C3)C2` (configuration not stated) is -0.9% (inactive).
Turning to `CCN1C(=O)[C@@H]2[C@@H]3CN(S(=O)(=O)c4ccccc4C)[C@@H](c4ccc(Cl)cc4)[C@@H]3C(=O)C[C@@H]2C1=O`, the protection from H2O2 cell death was 8.3% (inactive).
The figure for `CCCn1c(SCC(=O)Nc2ccc(C)c(S(=O)(=O)N3CCOCC3)c2)n[nH]c1=O` is 6.6% (inactive).
As to `Cc1c(CC(=O)N2CCN(C(=O)C3COc4ccccc4O3)CC2)c(=O)oc2c(O)c(O)ccc12` (configuration not stated), the protection from H2O2 cell death was 61.9% (active).
The figure for `O=C(Nc1ccc(C(=O)O)cc1)/C(=C/c1ccc([N+](=O)[O-])cc1)NC(=O)c1ccccc1` is 4.6% (inactive); for `C[C@H]1Cn2cnc(C(=O)N[C@H](C)c3ccccc3)c2C(=O)N1` it is 7.3% (inactive).
The figure for `Cc1c(C)n2c(SCC(=O)NC3CCCC3)nnc2[nH]c1=O` is 1.3% (inactive).
The figure for `Nc1c(N(CCO)C(=O)C2CCCCC2)c(=O)[nH]c(=O)n1Cc1ccccc1` is -1.8% (inactive).
Turning to `O=C(OC1CCOC1=O)c1ccc(-c2nc3ccccc3s2)s1` (configuration not stated), the protection from H2O2 cell death was -18.2% (inactive).
For the compound `COc1ccc(N2CCN(Cc3ccc(Br)s3)CC2)cc1`, the protection from H2O2 cell death was -6.8% (inactive).
Next, `COc1ccc(CCNc2cc(C)nc3c(-c4ccc(Cl)cc4)c(C)nn23)cc1OC`: 0.4% (inactive).
The figure for `COc1cccc(C2c3[nH]c4ccccc4c3CCN2Cc2cccc(C)n2)c1` (configuration not stated) is -1.8% (inactive); for `Cc1ccc(S(=O)(=O)NCC2CCC(C(=O)N3CCOCC3)CC2)cc1` (configuration not stated) it is 3.4% (inactive); for `Cn1c(C(=O)N2CCC(C(N)=O)CC2)cc2c(=O)n(C)c3ccccc3c21` it is 1.2% (inactive).
Next, `CCCc1c(C)nc2scc(-c3ccc(Cl)cc3)n2c1=O`: -0.2% (inactive).
For `Cc1ccc(/C=N/NC(=O)C2=NNC(c3ccccc3)(c3ccccc3)C2)c(O)c1`, the protection from H2O2 cell death is 60.3% (active).
Next, `CC(C)(C)OC(=O)C[C@@H]1C/C=C\C[C@@H](CC(=O)N(CCO)Cc2ccccc2)C(=O)N[C@H](Cc2ccccc2)COC1=O`: 14.2% (inactive).
For the compound `Cc1nn(-c2ccccc2)c(C)c1/C=N/NC(=O)CSc1nc2ccccc2c(=O)n1-c1ccccc1`, the protection from H2O2 cell death is 22.5% (inactive).
For `Cc1ccccc1Cn1c(C)c(C(=O)NCc2cccc(C(F)(F)F)c2)sc1=O`, the protection from H2O2 cell death was -2.6% (inactive).
The figure for `Cc1c(C(=O)Nc2cccc(S(=O)(=O)N3CCOCC3)c2)oc2ccccc12` is 4.3% (inactive); for `COc1ccc(S(=O)(=O)N(CC(=O)N/N=C/c2ccc(C(=O)O)cc2)Cc2ccccc2)cc1OC` it is -0.7% (inactive); for `CCn1c(/C=N/NC(=O)c2ccc(OC)cc2)nc2ccccc21` it is 50.7% (active).
Next, `CC1CCC2(CC1)NC(=O)N(CC(=O)c1cccn1C)C2=O` (configuration not stated): 7.1% (inactive).
Next, `Cc1[nH]n(-c2cccc(Cl)c2)c(=O)c1/C=N/n1c(C)nc2ccccc2c1=O`: 50.4% (active); `NC(=O)c1cc(-c2cccnc2)nc2ccc(Br)cc12`: 0.3% (inactive).

These data come from PubChem BioAssay AID588492 (Sanford-Burnham Center for Chemical Genomics, 2011).
